VACV Venus inh: qHTS for Stage-Specific Inhibitors of Vaccinia Orthopoxvirus: Venus Reporter Primary qHTS; 0.46% of 330,000 active; Vaccinia virus Venus reporter expression, fluorescence; Potency, µM (titrated, usually from 36.5 µM), for inactives: at the top dose activity change, negative = inhibition, actives largely listed as inhibitors; calls by dose curve; tested in A549 cells; note: potency is the fitted concentration of half-maximal effect; nearly all actives have a fitted effect of over 30% in size
FMDV antiviral: High Throughput Screening for Foot and Mouth Disease Virus Antivirals | 1.2% of 410,000 active | Potency, µM (highest dose often 57.9 µM), for the others: top-dose activity change, negative = inhibition, most hits filed as inhibitors | AID 1159524, 2015 | FMDV antiviral cell-based qHTS; calls by dose curve; tested in HEK293T cells; note: read-out not given here; potency is the fitted concentration of half-maximal effect; nearly all actives have a fitted effect of over 45% in size
Lassa entry inh: qHTS for Inhibitors of binding or entry into cells for Lassa Virus | 1.2% of 300,000 active | Potency, µM (top dose mostly 37.9 µM), without a hit: top-dose activity change, negative = inhibition, actives largely listed as inhibitors | Lassa virus pseudotype entry inhibition, cell reporter; calls by dose curve; tested in HEK293 cells; note: potency is the fitted concentration of half-maximal effect; nearly all actives have a fitted effect of over 50% in size
Marburg entry inh: qHTS for inhibitors of binding or entry into cells for Marburg Virus | Marburg virus pseudotyped entry inhibition, cell reporter | Potency, µM (titrated, usually from 37.8 µM), inactives show at the highest dose activity change, negative = inhibition, most hits filed as inhibitors | 1.8% of 300,000 active | AID 540276, 2011; calls by dose curve; tested in HEK293 cells; note: potency is the fitted concentration of half-maximal effect
HCMV inh: qHTS Assay for inhibitors of the human cytomegalovirus (HCMV). HFF cells, HCMV-luciferase reporter, 72 h; stronger effect = lower value. activity change, negative = inhibition, % at 57.5 µM. 4.5% of 410,000 active; in the data active = activity change below about -60%; inconclusive = no clear call, values can overlap the other calls; inactive = above about -39%
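Human foreskin fibroblasts infected with luciferase-reporter HCMV at MOI 1 PFU/cell, compounds at two doses. Luciferase measured 72 h post infection; normalized to buffer-only basal and Salinomycin (10uM) controls.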
Vaccinia mCherry: qHTS for Stage-Specific Inhibitors of Vaccinia Orthopoxvirus: mCherry Reporter Primary qHTS; Vaccinia virus mCherry reporter infection, fluorescence; Potency, µM (doses to about 36.5 µM), for the others: at the highest dose activity change, negative = inhibition, hits mostly inhibitors; 0.63% of 310,000 active; AID 720579, 2013; calls by dose curve; tested in A549 cells; note: potency is the fitted concentration of half-maximal effect; nearly all actives have a fitted effect of over 35% in size
* hit, by the source's call; [ ] = another dose, or the depositor's remark. Sampled rows, rich in hits. Any-hit rate of the full collection: about 6.5%. % is set by controls: 0 for no effect and ±100 for the full control effect.

CN(CCc1ccccn1)Cc1ccc(Cl)cc1 was read as FMDV antiviral -7.3%, Lassa entry inh 2.5%, Marburg entry inh 17.0% and HCMV inh 33.2.
Cc1cc(CN(C)C(=O)c2ccc(OC3CCN(CCc4ccccc4)CC3)cc2)on1 was read as VACV Venus inh -18.0%, FMDV antiviral 0.0%, Lassa entry inh 24.3%[46.1 µM], Marburg entry inh 3.16µM*, HCMV inh 8.2 and Vaccinia mCherry inactive.
`FC(F)(F)c1ccc(Nc2cc3c(cn2)ncn3CC2CC2)cc1` gave HCMV inh 6.7.
`CC(=O)Nc1c(C)nn(-c2ccc([N+](=O)[O-])cc2)c1C` gave VACV Venus inh -16.2%, FMDV antiviral -7.2%, Lassa entry inh 2.0%[46.1 µM], Marburg entry inh 18.9%[46.1 µM], HCMV inh 3.1 and Vaccinia mCherry inactive.
`COc1cc(/C=C/c2nc3ccccc3nc2/C=C/c2cc(OC)c(OC)c(OC)c2)cc(OC)c1OC` gave VACV Venus inh -18.3% and Vaccinia mCherry 21.1%.
For O=C(NCC(c1cccnc1)N1CCN(c2ccccc2F)CC1)Oc1ccccc1 (stereo not given) the results were VACV Venus inh -14.0%, FMDV antiviral inconclusive, Lassa entry inh -9.0%, Marburg entry inh -16.0% and HCMV inh -27.7.
For CCc1nn2c(=O)cc(COC(=O)c3cccc(NC(=O)c4cccs4)c3)nc2s1 the results were VACV Venus inh -10.6%, FMDV antiviral 11.9%, Lassa entry inh 11.8%[46.1 µM], HCMV inh 66.6 and Vaccinia mCherry inactive.
`COc1ccc(C[C@H]2NC[C@H](O)[C@H]2OC(C)=O)cc1` gave VACV Venus inh 0.891µM*, FMDV antiviral inconclusive, HCMV inh -98.1* and Vaccinia mCherry 0.447µM*.
`Nc1[nH]c(C(=O)c2ccccc2)c(-c2cccnc2)c1C(=O)c1ccccc1` gave HCMV inh -2.9.
CCC[C@H]1[C@@H](NS(=O)(=O)c2c(C)cc(C)cc2C)CC[C@@]23CCCN2C(=O)CCC[C@@H]13 was read as HCMV inh -29.8.
Screening COc1cc2c(cc1OC)CN(c1ccc(-c3ccccc3OC)nn1)CC2 returned VACV Venus inh 1.0%, FMDV antiviral 35.5µM*, Lassa entry inh inconclusive, Marburg entry inh inconclusive and Vaccinia mCherry -19.1%.
For CCn1nc(C)cc1C(=O)Sc1ccc(Cl)cc1Cl the results were VACV Venus inh -17.0%[7.34 µM], FMDV antiviral inconclusive, Lassa entry inh 14.9%, Marburg entry inh 2.2%[46.1 µM], HCMV inh -107.9* and Vaccinia mCherry -22.4%[7.34 µM].
For Cc1ccc(-c2nc3cccnc3o2)cc1NC(=O)COc1ccc(C(C)(C)C)cc1 the results were VACV Venus inh inconclusive, FMDV antiviral inconclusive, Lassa entry inh 10µM*, Marburg entry inh inconclusive and HCMV inh -29.0.
Screening Cc1ccc(CN2C(=O)C3(SCC(=O)N3c3ccc(C)c(C)c3)c3ccccc32)cc1 (stereo not given) returned VACV Venus inh -18.9%, FMDV antiviral inconclusive, Lassa entry inh inconclusive, HCMV inh inconclusive and Vaccinia mCherry -17.0%.
For CC(=O)c1cc(O)c2ccccc2c1O the results were FMDV antiviral -17.8% and HCMV inh 84.9.
Screening COc1ccc(C(=O)Nc2cccc([N+](=O)[O-])c2)cc1Br returned VACV Venus inh inconclusive, FMDV antiviral -27.2%, Lassa entry inh inconclusive, Marburg entry inh inconclusive, HCMV inh 46.3 and Vaccinia mCherry -22.8%.
`Cc1ccc(C(C)C)c(OCC(=O)Nc2nc3c(s2)CCCC3)c1` gave VACV Venus inh 8.0%, FMDV antiviral -3.4%, Lassa entry inh 3.16µM*, Marburg entry inh inconclusive, HCMV inh -82.4* and Vaccinia mCherry -13.4%.
For Cc1ccc2c(c1)CC[C@H]1CC(=O)CC[C@@]21C the results were VACV Venus inh -12.9%, FMDV antiviral -13.4% and Vaccinia mCherry -18.1%.

Screening data (PubChem BioAssay)
